# Assay results published in publication PMC4336329 (PLoS ONE, 2015).
# Among all 310,000 compounds or so, about 14,000 (4.5%) showed an effect of 50% or more. The effect is printed as a negative number. The full list was thinned out, with strong results kept by preference.
# Target: human ether-à-go-go-related gene (hERG) potassium channel (human, UniProt Q12809)
# Assay: primary screen, population patch clamp on CHO cells stably expressing hERG; higher = less effect of the substance
# 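Note: peak tail current of the secondary pulse compared with the same well before compound.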
# human ether-à-go-go-related gene (hERG) potassium channel, sequence (Q12809 whole entry, looked up): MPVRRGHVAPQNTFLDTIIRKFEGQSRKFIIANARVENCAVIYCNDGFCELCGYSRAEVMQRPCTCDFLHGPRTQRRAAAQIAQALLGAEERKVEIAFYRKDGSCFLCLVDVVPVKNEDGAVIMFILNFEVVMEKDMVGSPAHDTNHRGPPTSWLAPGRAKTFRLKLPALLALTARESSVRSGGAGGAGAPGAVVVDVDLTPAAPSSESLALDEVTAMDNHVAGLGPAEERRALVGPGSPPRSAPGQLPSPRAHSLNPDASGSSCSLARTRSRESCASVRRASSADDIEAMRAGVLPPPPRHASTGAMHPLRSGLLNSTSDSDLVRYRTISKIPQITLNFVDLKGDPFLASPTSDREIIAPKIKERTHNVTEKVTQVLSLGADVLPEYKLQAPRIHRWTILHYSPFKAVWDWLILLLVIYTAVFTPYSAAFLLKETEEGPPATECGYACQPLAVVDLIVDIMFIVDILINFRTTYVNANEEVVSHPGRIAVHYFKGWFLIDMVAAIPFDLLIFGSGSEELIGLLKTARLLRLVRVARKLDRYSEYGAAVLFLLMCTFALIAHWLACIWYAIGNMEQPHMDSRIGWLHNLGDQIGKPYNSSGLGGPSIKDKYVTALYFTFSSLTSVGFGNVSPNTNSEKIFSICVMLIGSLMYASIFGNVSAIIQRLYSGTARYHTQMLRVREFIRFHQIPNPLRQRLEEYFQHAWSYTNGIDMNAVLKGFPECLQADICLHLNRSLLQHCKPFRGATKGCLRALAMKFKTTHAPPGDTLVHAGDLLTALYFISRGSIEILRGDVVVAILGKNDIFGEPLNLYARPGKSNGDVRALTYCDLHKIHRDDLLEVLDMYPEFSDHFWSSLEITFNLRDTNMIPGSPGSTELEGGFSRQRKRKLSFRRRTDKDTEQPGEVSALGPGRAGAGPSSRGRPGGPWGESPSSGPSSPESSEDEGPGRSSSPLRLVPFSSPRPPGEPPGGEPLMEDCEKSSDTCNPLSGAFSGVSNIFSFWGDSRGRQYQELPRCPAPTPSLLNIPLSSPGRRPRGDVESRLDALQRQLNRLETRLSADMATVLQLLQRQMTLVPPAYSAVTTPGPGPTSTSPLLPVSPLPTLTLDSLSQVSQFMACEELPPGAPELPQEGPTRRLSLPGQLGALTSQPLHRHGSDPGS
row,Structure (SMILES),"hERG current change (%, negative = inhibition) at 10uM"
1,CC(C)CNC(=O)C1CCN(Cc2ccc(OCc3ccccc3)cc2)CC1.O=C(O)C(=O)O,-77.1%
2,CN(C)CCn1c(=O)n(-c2cccc(Cl)c2)c(=O)c2c3c(sc21)CCCCC3,-20.7%
3,Cc1ccc(C)c(Nc2cc(C)nc3ccccc23)c1,-49.5%
4,COc1ccc(-n2c(SCC(=O)Nc3nccs3)nnc2-c2ccccc2)cc1,-62.5%
5,CCN1/C(=C/C=C/C=C/c2sc3ccccc3[n+]2CC)Sc2ccccc21.[I-],-78.9%
6,COc1ccc(NS(=O)(=O)c2cc(C)ccc2OC)cc1OC,10.5%
7,CCN(C(=O)COC(=O)c1ccc(C)c(S(=O)(=O)N2CCCCC2)c1)C1CCS(=O)(=O)C1 (stereo not shown),-66.5%
8,CCC(C)N(C(=O)c1csnn1)C(C(=O)NC1CCCC1)c1ccc(F)cc1 (stereo not shown),0.39%
9,Cc1ccc2occ(CN3CCN(Cc4ccccc4)CC3)c(=O)c2c1,-45.9%
10,OCCN(CCCn1c(-c2ccncc2)nc2ccccc21)c1nc(CN2CCCCC2)cs1,23.4%
11,Cn1c(=O)c2c(nc(N3CCCCC3)n2C)n(C)c1=O,-21.5%
12,O=C(Nc1ccc(S(=O)(=O)Nc2ncccn2)cc1)C1COc2ccccc2O1 (stereo not shown),11.1%
13,C=CCc1c(C)nc(C)nc1N/N=C/c1ccc(F)cc1,-30.9%
14,CC1CCN(c2ccc(S(=O)(=O)NC3=NCCCCC3)cc2[N+](=O)[O-])CC1,-11.2%
15,Cc1cc(Cl)ccc1C(=O)C1CCCN(C(=O)c2nonc2C)C1 (stereo not shown),-26.3%
16,O=Cc1cn(CCC(=O)O)nc1-c1cccc(Br)c1,24.2%
17,O=C(c1ccco1)N1CCN(c2ncnc3c(-c4ccc(Cl)cc4)nsc23)CC1,4.82%
18,COc1ccc(CN(C)CC(=O)Nc2ccc(Cl)cc2F)c(OC)c1.O=C(O)C(=O)O,-16.1%
19,CC(=O)Nc1ccc(S(=O)(=O)N2CCN(c3nc4ccccc4n3CC(C)C)CC2)cc1,-30.9%
20,COc1ccc(NC(=O)Cn2cc(C#N)c3ccccc32)cc1,15.3%
21,Cc1ccc(S(=O)(=O)NCc2ccc(C(=O)NCCN(Cc3ccccc3)C(C)C)cc2)cc1,-36.4%
22,NC(=O)C[n+]1cccc2ccccc21.[I-],9.16%
23,O=C(NNS(=O)(=O)c1ccc([N+](=O)[O-])cc1)C(=O)Nc1cccc(C(=O)O)c1,11.9%
24,CN1CCN(CCNC(=O)Cn2c(=O)c3cccn3c3ccc(F)cc32)CC1,14.1%
25,O=C([O-])C(CCCCNS(=O)(=O)c1ccc(F)cc1)NS(=O)(=O)c1ccc(F)cc1.[K+] (stereo not shown),20.3%
26,Cc1ccc2c(c1)/C(=C/c1ccc(F)cc1)C(=O)N2,10.5%
27,COc1ccc(NC(=O)CN(C)CC(=O)Nc2ccc(Cl)cc2F)cc1,-10.6%
28,CCc1cc(=O)oc2cc(OCC(=O)NCCCn3ccnc3)c(Cl)cc12,-28.5%

row,Structure (SMILES),"hERG current change (%, negative = inhibition) at 10uM"
1,CCOC(=O)c1c(NC(=O)C2C3CCC(O3)C2C(=O)O)sc2c1CCC(CC)C2 (stereo not shown),-21.1%
2,Cc1nc(-c2nc(-c3c(C(=O)NNC(=O)c4ccc(Cl)cc4)noc3C)cs2)cs1,-35.1%
3,COc1ccc(C(=O)N2CCC(C(=O)Nc3ccc(OC)c(OC)c3)CC2)cc1,1.37%
4,COc1ccc(C)cc1Nc1n[n+](-c2ccccc2)c(-c2c(OC)ccc3ccccc23)s1.[Cl-],-53.8%
5,CSC1=NC2(CC(c3ccccc3)Oc3cc(O)ccc32)CC(C)(C)N1 (stereo not shown),-76.1%
6,O=C1Nc2cc(C(=O)NCCCN3CCCC3)ccc2S/C1=C\c1ccccc1,-51.4%
7,N#C/C(=C/c1cccc(C(F)(F)F)c1)c1nc(CCN2C(=O)c3ccccc3C2=O)cs1,-0.904%
8,COc1ccc(NC(=S)NCCCN2CCCC2)cc1,5.95%
9,CC(C)Cn1c(N)c(C(=O)COC(=O)c2ccc(Cl)cc2)c(=O)n(C)c1=O,-37.4%
10,CN1CCN(C(=O)/C(=C/c2ccc(F)cc2)NC(=O)c2ccccc2)CC1,-77.8%
11,C#CCN(Cc1ccco1)C(=O)c1ccc(OC2CCN(Cc3ccccn3)CC2)cc1,-66.9%
12,Cc1ccc(NC(=O)c2ccc(NCCCN3CCC(C)CC3)c([N+](=O)[O-])c2)cc1F.Cl,-8.31%
13,Cc1ccc(C2C3=C(CCCC3=O)Nc3c2c(C)nn3-c2ccccn2)o1 (stereo not shown),1.07%
14,Cc1ccc(-n2ncc(C(=O)Nc3cc(Cl)ccc3Cl)c2C2CCNCC2)cc1.Cl,-62%
15,CCOc1ccccc1C1CC(c2ccccc2)Nc2nc(N)nn21.Cl (stereo not shown),-11.9%
16,Cn1c2c(c(=O)n(C)c1=O)C(c1cc3c(cc1Br)OCO3)CC(=O)N2 (stereo not shown),3.46%
17,O=C(NCc1cccnc1)c1cccc2c1C(=O)N(Cc1cccnc1)C2,-11%
18,c1cc2c(cc1C1=NNC(=NC3CC3)SC1)OCCO2,16.8%
19,COCCCNC(=O)CCc1c(C)nc2c(c(C)nn2-c2ccc(C)cc2)c1C,-7.71%
20,Cc1ccc(CSCC(=O)Nc2cc(S(=O)(=O)N3CCOCC3)ccc2OC(C)C)cc1,-30.5%
21,COc1ccc(-c2nc(CN3CCC(C(=O)N4CCOCC4)CC3)c(C)o2)cc1OC,-6.54%
22,Cc1cc(=O)oc(C)c1C(=O)OCC(=O)c1ccccc1,-5.02%
23,CCN(CC)CCCN(C(=O)c1cccc(C)c1)c1nc(-c2ccc(OC)cc2)cs1,-78.2%
24,CC(=O)N1CCC(=NNC(=O)c2cc3ccccc3cc2O)CC1,16.8%
25,c1ccc2c(c1)c1cccc3ccc4cccc2c4c31,16.4%
26,COc1ccc(C(=O)N/C(=C\c2ccco2)C(=O)NCc2ccco2)cc1,-19.7%
27,CCOC(=O)C1CCN(C(=O)CSc2ccccc2)CC1,-20.3%
